SRC2 TRFRET art = counter-screen for PPARgamma SRC-2 recruitment agonists: TR-FRET artefact; active compounds read high; TR-FRET ratio at 8 µM; actives 0.4% (n = 200,000); AID 1049
PPARg SRC3 recr = PPARgamma-driven SRC-3 recruitment agonism; P37231; biochemical PPARgamma/SRC-3 coactivator recruitment assay; actives 0.26% (n = 200,000); activation, % at 8 µM; in the data active = activation above about 23%
Target sequence (P37231 whole entry, looked up): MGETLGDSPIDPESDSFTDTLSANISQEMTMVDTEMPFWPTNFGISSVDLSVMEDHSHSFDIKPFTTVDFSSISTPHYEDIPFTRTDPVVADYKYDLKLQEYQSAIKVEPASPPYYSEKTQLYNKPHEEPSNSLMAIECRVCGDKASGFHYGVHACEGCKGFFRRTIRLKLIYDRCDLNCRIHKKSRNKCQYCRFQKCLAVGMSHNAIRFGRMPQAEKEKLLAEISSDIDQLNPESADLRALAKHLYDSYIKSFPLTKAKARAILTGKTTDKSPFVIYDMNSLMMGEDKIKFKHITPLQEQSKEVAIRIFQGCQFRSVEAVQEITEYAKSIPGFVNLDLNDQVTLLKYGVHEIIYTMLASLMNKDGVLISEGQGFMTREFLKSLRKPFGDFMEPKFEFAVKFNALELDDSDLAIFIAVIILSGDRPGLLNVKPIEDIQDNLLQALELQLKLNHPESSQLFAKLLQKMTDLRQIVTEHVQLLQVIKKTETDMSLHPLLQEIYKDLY
SRC3 TRFRET art = counter-screen for PPARgamma SRC-3 recruitment agonists: TR-FRET artefact; PPARgamma/SRC-3 format; active compounds read high; TR-FRET ratio at 8 µM; actives 0.39% (n = 99,000); AID 1048
PPARg SRC1 recr = promotes SRC-1 coactivator recruitment by human PPARgamma; PPARgamma-SRC-1 coactivator recruitment biochemical assay; actives 0.41% (n = 200,000); activation, % at 8 µM; P37231; in the data active = activation above about 19%
PPARg SRC2 recr = PPARgamma-driven SRC-2 recruitment agonism; P37231; PPARgamma LBD-SRC-2 recruitment, biochemical; activation, % at 8 µM; actives 0.34% (n = 200,000); in the data active = activation above about 22%
SRC1 TRFRET art = counter-screen for PPARgamma SRC-1 recruitment agonists: TR-FRET artefact | TR-FRET detection artefact counter-screen, emission ratio; active compounds read high | TR-FRET ratio at 8 µM | actives 0.34% (n = 99,000) | AID 1051; in the data active = TR-FRET ratio above about 2300
Each line names hits and unclear results; the compound was inactive in the other large screens. Sampled rows, rich in hits. Any-hit rate of the full collection: about 0.84%. Rule as the data show it, unless noted: active = TR-FRET ratio above about 2000; inactive = the rest.

COc1ccc(CC(=O)NCc2nnc(SCC(=O)Nc3ccccc3)n2C)cc1	none
CCOc1ccc(/C=N/O)cc1	none (no result: SRC3 TRFRET art, SRC1 TRFRET art)
CC(=O)c1ccc(-n2c(SCC(=O)c3c[nH]c4ccccc34)nc3ccccc3c2=O)cc1	SRC3 TRFRET art 2096
CCOC(=O)CCS(=O)(=O)c1nc(-c2ccccc2)cc(C(F)(F)F)n1	none (no result: SRC3 TRFRET art, SRC1 TRFRET art)
Cc1sc2c(c1C)c(=O)nc1scc(C)n12	none (no result: SRC3 TRFRET art, SRC1 TRFRET art)
CCOc1ccc(-c2c(=O)n(OCc3ccc([N+](=O)[O-])cc3)c3ccccc3[n+]2[O-])cc1	none
Cc1ccccc1C(=O)c1cccn1CC(=O)NCCC1=CCCCC1	SRC1 TRFRET art 2753
Cc1cc(C)n(CCc2nc(-c3ccco3)cs2)n1	none (no result: SRC3 TRFRET art, SRC1 TRFRET art)
O=C(CSc1nc2ccccc2c(=O)n1-c1ccc(F)c(Cl)c1)Nc1cccc(S(=O)(=O)N2CCOCC2)c1	none
COc1ccc(C(=O)OCC(=O)N2CCCC2=O)c(OC)c1	none
CCSC1=N/C(=C\c2ccc(OC)cc2)C(=O)N1	none
COc1cccc(/C=N/NC(=O)c2csc(-n3nc(C)cc3C(F)(F)F)n2)c1	PPARg SRC3 recr 27 (no result: SRC3 TRFRET art, SRC1 TRFRET art)
CCOC(=O)C1=C(O)/C(=C/c2cccc(OC)c2O)N=C1C	SRC3 TRFRET art 2061
COc1ccccc1-n1c(SCC(=O)NC(C)(C)C)nc(O)cc1=O	none (no result: SRC3 TRFRET art, SRC1 TRFRET art)
CCOC(=O)c1c(C)[nH]c(C)c1C(=O)CSc1nc2ccccc2c(=O)n1-c1ccc(CC)cc1	none
CC(=O)Nc1ccc(S(=O)(=O)NCc2ccc3c(c2)cc(C)n3C)cc1	none (no result: SRC3 TRFRET art, SRC1 TRFRET art)
CCCCSc1nnc([C@H](C)NC(=O)OC(C)(C)C)o1	SRC2 TRFRET art 2298, PPARg SRC2 recr 39 (no result: SRC3 TRFRET art, SRC1 TRFRET art)
COc1cc(NC(=O)c2cc(Cl)ccc2Cl)ccc1-c1cc2ccccc2oc1=O	SRC2 TRFRET art 2091 (no result: SRC3 TRFRET art, SRC1 TRFRET art)
CCN1/C(=C/c2ccc3cc(C)ccc3[n+]2C)Sc2ccc3sccc3c21	SRC2 TRFRET art 2435, PPARg SRC3 recr 46, SRC3 TRFRET art 2512, PPARg SRC1 recr 96, PPARg SRC2 recr 53, SRC1 TRFRET art 3458
Cc1cc(C(=O)c2ccc(C(C)(C)C)cc2)c(NC(=O)CCl)s1	none
CCCCCn1c(CN2CCN(C(=O)OCC)CC2)nc2c1c(=O)n(C)c(=O)n2C	none (no result: SRC3 TRFRET art, SRC1 TRFRET art)
CSc1nsc(/C=C/Nc2ccc(F)cc2F)c1C#N	none
O=c1c2c3c(sc2ncn1/N=C/c1ccc([N+](=O)[O-])o1)CCCC3	none (no result: SRC3 TRFRET art, SRC1 TRFRET art)
CN(C)c1ccc(-c2nn3c(-c4ccc(Cl)cc4Cl)nnc3s2)cc1	none
CCNC(=S)N=Nc1c(O)[nH]c2ccc([N+](=O)[O-])cc12	SRC2 TRFRET art 1982
Nn1c(-c2ccco2)n[nH]c1=S	none (no result: SRC3 TRFRET art, SRC1 TRFRET art)
Cc1ccc2sc3ccc(NC(=O)c4ccccc4Cl)cc3c(=O)c2c1	SRC2 TRFRET art 2846 (no result: SRC3 TRFRET art, SRC1 TRFRET art)
O=C(c1cc(-c2ccccn2)nc2c(Cl)cccc12)N1CCN(C(=O)C2CCCO2)CC1 (configuration not stated)	none (no result: SRC3 TRFRET art, SRC1 TRFRET art)
Cc1cc(C)c(S(=O)(=O)Nc2c(C)[nH]c(=O)[nH]c2=O)c(C)c1	none (no result: SRC3 TRFRET art, SRC1 TRFRET art)
CSc1nsc(/C=C/Nc2ccc(C(=O)O)cc2)c1C#N	SRC2 TRFRET art 2141, SRC3 TRFRET art 2133, SRC1 TRFRET art 2461
OCCN=C1CCCc2c1[nH]c1ccc(Br)cc21	PPARg SRC1 recr 19 (no result: SRC3 TRFRET art, SRC1 TRFRET art)
CCOc1ccc(-n2nc3c(=O)[nH]nc(C)c3c2C)cc1	none
O=C1C(Cl)=C(Nc2ccccc2O)C(=O)N1CCc1ccccc1	none
Cc1cc2nnc(SCC(=O)Nc3cc(S(=O)(=O)N4CCOCC4)ccc3Cl)n2c2ccccc12	SRC3 TRFRET art 2297
Cc1cc(C)c2c(N)c3cccc(C)c3nc2n1	none
COc1cc(C)c(NC(=O)C(=S)NCCc2ccccc2)cc1C	none
O=C(NCc1ccc(F)cc1)C(=O)NCC1OCCN1C(=O)c1cccs1 (configuration not stated)	none
CCOC(=O)c1c(NC(=O)Cc2cccs2)sc(C(=O)NC2CCCC2)c1C	PPARg SRC3 recr 35 (no result: SRC3 TRFRET art, SRC1 TRFRET art)
CSc1ncccc1C(=O)OCC(=O)c1ccccc1Br	none
CC(C(=O)Nc1ccc2c(c1)OCCO2)c1ccc([N+](=O)[O-])cc1 (configuration not stated)	SRC3 TRFRET art 2361
CCC(C)NC(=O)Cn1c(=O)n(CCCC(=O)NCc2ccccc2Cl)c(=O)c2ccccc21 (configuration not stated)	PPARg SRC2 recr 22 (no result: SRC3 TRFRET art, SRC1 TRFRET art)
Cc1onc(-c2ccccc2)c1C(=O)NNC(=S)NC(=O)c1ccc(Cl)cc1Cl	none
Cn1c(SCC(=O)c2ccc3c(c2)Cc2ccccc2-3)nnc1-c1cccc(N)c1	none
Cc1cc(/C=C2/C(=O)N(C)C(=S)N2C)c(C)n1C1CC1	PPARg SRC2 recr 22
Oc1ccc(Cl)cc1C1=NNC(c2cc(Br)cc3c2OCOC3)C1 (configuration not stated)	SRC1 TRFRET art 2488
CNC(=S)N1N=C(c2ccc(C)cc2)CC1c1ccc(N(C)C)cc1 (configuration not stated)	SRC3 TRFRET art 2431, SRC1 TRFRET art 2359
O=C(c1cc2sccc2n1Cc1ccc(F)cc1)N1CCN(c2nc3ccccc3s2)CC1	SRC2 TRFRET art 2655 (no result: SRC3 TRFRET art, SRC1 TRFRET art)
Cc1cccc(Nc2nnc(SCC(=O)c3ccc(Br)s3)s2)c1C	SRC3 TRFRET art 2057
O=C(NCc1n[nH]c(=S)n1-c1ccc(Br)cc1)c1ccc(S(=O)(=O)N2CCOCC2)cc1	PPARg SRC2 recr 22
O=C(c1cc(-c2cccs2)nc2ccccc12)N1CCN(S(=O)(=O)c2ccccc2)CC1	SRC2 TRFRET art 2313 (no result: SRC3 TRFRET art, SRC1 TRFRET art)
COc1cccc(CNc2ccc([N+](=O)[O-])cc2Cl)c1O	none
Cc1ccc(S(=O)(=O)Cn2nnnc2C(CC(C)C)N2CCN(C)CC2)cc1 (configuration not stated)	none
COc1cccc(-c2csc(N3CCN(C(=S)Nc4ccc(Cl)cc4)CC3)n2)c1	SRC2 TRFRET art 3147 (no result: SRC3 TRFRET art, SRC1 TRFRET art)
CC(/C=N/NC(=O)NC1CCCCC1)=C\c1ccccc1	SRC2 TRFRET art 2081
O=C(CCCCCn1c(=S)[nH]c2ccc(N3CCOCC3)cc2c1=O)NCCc1ccccc1	none
O=C(COc1ccccc1-c1ccccc1)NCc1ccco1	PPARg SRC1 recr 54, SRC1 TRFRET art 4796
Cc1ccc(S(=O)(=O)N2CCCCC2)cc1NC(=O)CSc1nccn1C	SRC1 TRFRET art 2368
CCN1CCC2(CC1)N=C(c1ccc(F)cc1)C(=S)N2	SRC2 TRFRET art 1979
N#Cc1cc(O)c(-n2nnc3ccccc32)cc1C#N	PPARg SRC2 recr 26
Cn1ccnc1SCC(=O)Nc1cccc(S(=O)(=O)N2CCCCCC2)c1	none
O=C(CSc1ccc2nnc(-c3ccc(Cl)cc3)n2n1)N1CCCc2ccccc21	SRC2 TRFRET art 3594, PPARg SRC2 recr 46
Cc1ccc(S(=O)(=O)N2CCOCC2)cc1NC(=O)CSc1nnc2cc(C)c3ccccc3n12	none
NC(=O)c1c(NC(=S)Nc2ccccc2)sc2c1CCCC2	SRC1 TRFRET art 2381
Nc1cc(=O)[nH]c(SCC(=O)Nc2cc(S(=O)(=O)N3CCOCC3)ccc2Cl)n1	none
CCOc1ccc(-n2nc3c(=S)[nH]nc(C)c3c2C)cc1	SRC3 TRFRET art 2186
CCN(CC)c1c(-c2ccccc2)c2cc(C)ccc2[nH]c1=O	none

Compound activity (PubChem BioAssay)
